Assays:
Test in all cases: DAPPL (digital affinity profiling via proximity ligation, sequencing); 10 mM Tris-HCl pH 7.5, 50 mM NaCl, 1 mM DTT, 4% glycerol, room temperature, 30 min; GST-TFs on glutathione beads, 16-mer random dsDNA library, 0.1% formaldehyde crosslink after washing; high values mean tight binding
FLI1 = molecular target: T1, FLI1 (Homo sapiens, UniProt Q01543 1-452); conditions: protein: recombinant; tags: N-terminal GST; dsDNA, one strand shown
T1 sequence: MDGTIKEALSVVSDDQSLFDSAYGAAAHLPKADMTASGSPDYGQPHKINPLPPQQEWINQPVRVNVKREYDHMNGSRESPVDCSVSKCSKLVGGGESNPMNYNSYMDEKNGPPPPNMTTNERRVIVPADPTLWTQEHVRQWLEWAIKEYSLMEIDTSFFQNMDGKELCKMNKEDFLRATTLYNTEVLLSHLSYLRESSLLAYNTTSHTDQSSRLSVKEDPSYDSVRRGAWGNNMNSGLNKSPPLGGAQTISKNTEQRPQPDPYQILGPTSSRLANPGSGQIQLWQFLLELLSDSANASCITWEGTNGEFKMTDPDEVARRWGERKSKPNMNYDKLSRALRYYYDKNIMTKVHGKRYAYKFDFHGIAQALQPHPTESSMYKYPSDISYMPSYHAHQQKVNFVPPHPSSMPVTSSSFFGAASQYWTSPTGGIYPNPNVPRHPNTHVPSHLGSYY
Procedure, shortened: (§1)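 Pools of DNA-barcoded human transcription factors, expressed in yeast as GST fusions on glutathione beads and combined with a tag-only sample, were incubated with 200 nmole of a 16-mer random double-stranded DNA library. Incubation took 30 min at room temperature in Tris/NaCl/DTT/glycerol buffer and was followed by washing, 0.1% formaldehyde crosslinking, proximity ligation (BsaI/T4 ligase, 1 h, 37 °C), PCR amplification and sequencing on an Illumina NextSeq500. Binding signal is the ratio of a hexamer's read frequency for a factor to its frequency for the tag-only sample.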

ELK1 = molecular target: T2, ELK1 (Homo sapiens, UniProt P19419 1-428); conditions: protein: recombinant; tags: N-terminal GST; dsDNA, one strand shown
T2 sequence: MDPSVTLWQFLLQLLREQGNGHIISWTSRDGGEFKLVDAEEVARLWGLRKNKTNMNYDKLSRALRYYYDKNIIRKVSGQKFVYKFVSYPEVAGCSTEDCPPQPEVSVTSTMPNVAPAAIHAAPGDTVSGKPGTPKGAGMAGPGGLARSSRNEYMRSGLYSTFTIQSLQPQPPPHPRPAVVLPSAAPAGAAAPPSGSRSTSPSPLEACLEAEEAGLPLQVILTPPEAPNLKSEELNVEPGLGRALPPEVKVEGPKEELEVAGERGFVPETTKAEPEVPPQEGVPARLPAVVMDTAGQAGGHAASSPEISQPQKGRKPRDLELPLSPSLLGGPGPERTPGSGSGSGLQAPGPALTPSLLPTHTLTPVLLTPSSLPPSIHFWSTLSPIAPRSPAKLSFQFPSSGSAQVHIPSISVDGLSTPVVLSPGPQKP
Procedure, shortened: as §1

GABPA = molecular target: T3, GABPA (Homo sapiens, UniProt Q06546 1-454); conditions: protein: recombinant; tags: N-terminal GST; dsDNA, one strand shown
T3 sequence: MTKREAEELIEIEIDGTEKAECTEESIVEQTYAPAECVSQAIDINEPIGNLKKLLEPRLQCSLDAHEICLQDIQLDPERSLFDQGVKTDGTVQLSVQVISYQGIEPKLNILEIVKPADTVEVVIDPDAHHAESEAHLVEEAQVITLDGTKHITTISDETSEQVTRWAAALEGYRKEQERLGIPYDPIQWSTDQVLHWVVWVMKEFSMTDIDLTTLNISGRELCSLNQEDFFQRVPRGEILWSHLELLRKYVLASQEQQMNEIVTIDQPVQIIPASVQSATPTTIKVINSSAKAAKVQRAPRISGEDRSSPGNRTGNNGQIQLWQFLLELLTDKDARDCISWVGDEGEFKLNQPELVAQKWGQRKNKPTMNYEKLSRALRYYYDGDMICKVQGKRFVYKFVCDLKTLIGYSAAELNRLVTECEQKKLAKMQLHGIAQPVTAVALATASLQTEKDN
Procedure, shortened: as §1

ERG = molecular target: T4, ERG (Homo sapiens, UniProt P11308 1-479); conditions: protein: recombinant; tags: N-terminal GST; dsDNA, one strand shown
T4 sequence: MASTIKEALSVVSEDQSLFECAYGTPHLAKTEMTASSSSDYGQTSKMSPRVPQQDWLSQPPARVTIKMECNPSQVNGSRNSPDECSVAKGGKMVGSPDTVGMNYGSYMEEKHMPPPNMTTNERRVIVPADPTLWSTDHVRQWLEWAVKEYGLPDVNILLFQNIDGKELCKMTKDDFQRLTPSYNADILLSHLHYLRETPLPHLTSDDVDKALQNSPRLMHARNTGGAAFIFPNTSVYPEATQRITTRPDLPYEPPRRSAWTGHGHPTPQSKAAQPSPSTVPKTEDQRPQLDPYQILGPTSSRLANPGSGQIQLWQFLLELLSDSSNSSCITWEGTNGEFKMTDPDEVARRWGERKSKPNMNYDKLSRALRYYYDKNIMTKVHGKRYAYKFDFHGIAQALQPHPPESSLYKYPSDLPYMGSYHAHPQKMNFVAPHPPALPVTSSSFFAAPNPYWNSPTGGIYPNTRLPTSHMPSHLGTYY
Procedure, shortened: as §1

ELF1 = ELF1 (Homo sapiens, UniProt P32519 1-619); conditions: protein: recombinant; tags: N-terminal GST; dsDNA, one strand shown
Procedure, shortened: as §1

EHF = molecular target: T5, EHF (Homo sapiens, UniProt Q9NZC4 1-300); conditions: protein: recombinant; tags: N-terminal GST; dsDNA, one strand shown
T5 sequence: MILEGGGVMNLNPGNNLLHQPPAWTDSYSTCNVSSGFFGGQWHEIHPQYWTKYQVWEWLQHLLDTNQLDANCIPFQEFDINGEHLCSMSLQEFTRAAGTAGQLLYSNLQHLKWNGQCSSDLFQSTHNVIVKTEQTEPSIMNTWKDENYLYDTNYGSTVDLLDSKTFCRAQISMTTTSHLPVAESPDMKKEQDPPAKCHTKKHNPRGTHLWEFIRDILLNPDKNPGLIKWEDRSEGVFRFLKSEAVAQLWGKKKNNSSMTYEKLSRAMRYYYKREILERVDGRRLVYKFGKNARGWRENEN
Procedure, shortened: as §1

SPI1 = SPI1 (Homo sapiens, UniProt P17947 1-270); conditions: protein: recombinant; tags: N-terminal GST; dsDNA, one strand shown
Procedure, shortened: as §1

SPIB = SPIB (Homo sapiens, UniProt Q01892 1-262); conditions: protein: recombinant; tags: N-terminal GST; dsDNA, one strand shown
Procedure, shortened: as §1

ELK3 = molecular target: T6, ELK3 (Homo sapiens, UniProt P41970 1-407); conditions: protein: recombinant; tags: N-terminal GST; dsDNA, one strand shown
T6 sequence: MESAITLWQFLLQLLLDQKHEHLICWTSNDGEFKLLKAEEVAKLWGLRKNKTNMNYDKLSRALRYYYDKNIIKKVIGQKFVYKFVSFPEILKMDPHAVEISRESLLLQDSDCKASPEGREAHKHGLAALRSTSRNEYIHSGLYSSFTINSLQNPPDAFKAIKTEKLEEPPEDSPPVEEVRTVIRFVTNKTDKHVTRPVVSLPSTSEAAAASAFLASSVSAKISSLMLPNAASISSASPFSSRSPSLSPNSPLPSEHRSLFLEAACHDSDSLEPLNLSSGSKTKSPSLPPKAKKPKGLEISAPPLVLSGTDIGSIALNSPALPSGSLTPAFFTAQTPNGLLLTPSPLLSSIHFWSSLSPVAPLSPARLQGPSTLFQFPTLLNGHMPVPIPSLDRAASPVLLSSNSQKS
Procedure, shortened: as §1

FEV = molecular target: T7, FEV (Homo sapiens, UniProt Q99581 1-238); conditions: protein: recombinant; tags: N-terminal GST; dsDNA, one strand shown
T7 sequence: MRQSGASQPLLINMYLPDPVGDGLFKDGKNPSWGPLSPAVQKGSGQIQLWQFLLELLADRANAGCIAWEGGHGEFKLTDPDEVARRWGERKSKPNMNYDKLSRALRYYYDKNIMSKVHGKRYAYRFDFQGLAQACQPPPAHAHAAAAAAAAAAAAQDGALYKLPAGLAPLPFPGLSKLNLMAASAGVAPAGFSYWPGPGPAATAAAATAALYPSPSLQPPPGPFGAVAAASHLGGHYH
Procedure, shortened: as §1

ETV5 = ETV5 (Homo sapiens, UniProt P41161 1-510); conditions: protein: recombinant; tags: N-terminal GST; dsDNA, one strand shown
Procedure, shortened: as §1

HSF1 = HSF1 (Homo sapiens, UniProt Q00613 1-529); conditions: protein: recombinant; tags: N-terminal GST; chain copies: 3; dsDNA, one strand shown
Procedure, shortened: as §1

SPIC = molecular target: T8, SPIC (Homo sapiens, UniProt Q8N5J4 1-248); conditions: protein: recombinant; tags: N-terminal GST; dsDNA, one strand shown
T8 sequence: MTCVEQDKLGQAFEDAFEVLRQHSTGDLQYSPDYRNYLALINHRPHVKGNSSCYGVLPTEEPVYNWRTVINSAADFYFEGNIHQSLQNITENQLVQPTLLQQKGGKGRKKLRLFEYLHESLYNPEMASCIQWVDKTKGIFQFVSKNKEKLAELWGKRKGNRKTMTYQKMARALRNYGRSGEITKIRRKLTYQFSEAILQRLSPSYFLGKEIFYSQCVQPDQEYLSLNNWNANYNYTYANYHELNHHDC
Procedure, shortened: as §1

ELF4 = ELF4 (Homo sapiens, UniProt Q99607 1-663); conditions: protein: recombinant; tags: N-terminal GST; dsDNA, one strand shown
Procedure, shortened: as §1

ELK4 = molecular target: T9, ELK4 (Homo sapiens, UniProt P28324-2 1-405); conditions: protein: recombinant; tags: N-terminal GST; dsDNA, one strand shown
T9 sequence: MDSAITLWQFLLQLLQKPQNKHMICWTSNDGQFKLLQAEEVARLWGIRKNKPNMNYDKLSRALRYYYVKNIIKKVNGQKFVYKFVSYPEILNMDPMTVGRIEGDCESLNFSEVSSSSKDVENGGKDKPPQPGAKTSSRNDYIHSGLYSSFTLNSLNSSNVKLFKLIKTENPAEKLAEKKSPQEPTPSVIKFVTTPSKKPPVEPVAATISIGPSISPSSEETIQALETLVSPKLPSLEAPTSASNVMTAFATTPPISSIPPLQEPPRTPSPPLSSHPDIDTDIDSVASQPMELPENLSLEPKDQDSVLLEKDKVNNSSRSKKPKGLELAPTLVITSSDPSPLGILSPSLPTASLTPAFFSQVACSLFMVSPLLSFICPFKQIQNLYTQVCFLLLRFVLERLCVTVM
Procedure, shortened: as §1

ETV2 = molecular target: T10, ETV2 (Homo sapiens, UniProt O00321 1-342); conditions: protein: recombinant; tags: N-terminal GST; dsDNA, one strand shown
T10 sequence: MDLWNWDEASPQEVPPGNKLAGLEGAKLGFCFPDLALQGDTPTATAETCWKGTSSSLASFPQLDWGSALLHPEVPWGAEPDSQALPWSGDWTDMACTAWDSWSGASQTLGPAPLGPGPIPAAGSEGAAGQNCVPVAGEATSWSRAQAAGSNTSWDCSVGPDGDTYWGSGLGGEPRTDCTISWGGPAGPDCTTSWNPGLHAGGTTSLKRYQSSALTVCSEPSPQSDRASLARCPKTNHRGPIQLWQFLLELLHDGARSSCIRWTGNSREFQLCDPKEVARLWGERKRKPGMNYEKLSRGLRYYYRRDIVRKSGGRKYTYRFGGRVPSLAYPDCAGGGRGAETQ
Procedure, shortened: as §1

ELF3 = molecular target: T11, ELF3 (Homo sapiens, UniProt P78545 1-371); conditions: protein: recombinant; tags: N-terminal GST; dsDNA, one strand shown
T11 sequence: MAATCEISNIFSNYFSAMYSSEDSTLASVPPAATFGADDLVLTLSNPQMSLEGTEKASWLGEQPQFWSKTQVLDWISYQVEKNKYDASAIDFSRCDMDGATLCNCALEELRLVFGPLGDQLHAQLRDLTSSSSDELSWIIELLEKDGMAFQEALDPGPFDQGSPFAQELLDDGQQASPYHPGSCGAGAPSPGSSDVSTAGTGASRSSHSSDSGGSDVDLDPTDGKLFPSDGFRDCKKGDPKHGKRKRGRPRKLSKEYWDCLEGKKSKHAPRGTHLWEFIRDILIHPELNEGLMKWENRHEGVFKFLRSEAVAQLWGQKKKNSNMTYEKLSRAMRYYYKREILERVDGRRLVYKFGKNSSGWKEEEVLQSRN
Procedure, shortened: as §1

CRX = CRX (Homo sapiens, UniProt O43186 1-299); conditions: protein: recombinant; tags: N-terminal GST; dsDNA, one strand shown
Procedure, shortened: as §1

ETV1 = ETV1 (Homo sapiens, UniProt P50549 1-477); conditions: protein: recombinant; tags: N-terminal GST; dsDNA, one strand shown
Procedure, shortened: as §1

Chain of SPIB (Q01892 whole entry): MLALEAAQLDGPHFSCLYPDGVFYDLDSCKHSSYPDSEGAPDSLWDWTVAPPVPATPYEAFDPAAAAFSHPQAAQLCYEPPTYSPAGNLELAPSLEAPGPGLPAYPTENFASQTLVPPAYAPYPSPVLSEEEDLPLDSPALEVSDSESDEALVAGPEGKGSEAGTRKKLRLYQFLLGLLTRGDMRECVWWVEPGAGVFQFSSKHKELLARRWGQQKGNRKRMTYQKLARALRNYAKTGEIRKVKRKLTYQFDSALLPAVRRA
Chain of ELF1 (P32519 whole entry): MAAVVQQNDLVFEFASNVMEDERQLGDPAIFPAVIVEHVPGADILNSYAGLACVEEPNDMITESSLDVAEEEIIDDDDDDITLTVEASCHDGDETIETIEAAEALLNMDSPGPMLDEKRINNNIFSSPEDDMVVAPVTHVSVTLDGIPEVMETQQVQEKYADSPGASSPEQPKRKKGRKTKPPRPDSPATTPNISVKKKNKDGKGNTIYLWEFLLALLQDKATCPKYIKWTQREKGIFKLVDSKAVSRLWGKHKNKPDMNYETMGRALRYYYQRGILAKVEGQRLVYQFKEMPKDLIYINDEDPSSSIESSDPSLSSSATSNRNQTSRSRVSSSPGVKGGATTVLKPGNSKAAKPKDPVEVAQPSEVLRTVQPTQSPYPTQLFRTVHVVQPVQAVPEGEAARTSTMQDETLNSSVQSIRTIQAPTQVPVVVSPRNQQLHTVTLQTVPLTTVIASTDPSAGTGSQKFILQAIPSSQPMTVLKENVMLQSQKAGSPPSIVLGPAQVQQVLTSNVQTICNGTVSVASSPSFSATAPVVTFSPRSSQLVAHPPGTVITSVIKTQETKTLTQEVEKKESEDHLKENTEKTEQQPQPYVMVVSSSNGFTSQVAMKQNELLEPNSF
Chain of HSF1 (Q00613 whole entry): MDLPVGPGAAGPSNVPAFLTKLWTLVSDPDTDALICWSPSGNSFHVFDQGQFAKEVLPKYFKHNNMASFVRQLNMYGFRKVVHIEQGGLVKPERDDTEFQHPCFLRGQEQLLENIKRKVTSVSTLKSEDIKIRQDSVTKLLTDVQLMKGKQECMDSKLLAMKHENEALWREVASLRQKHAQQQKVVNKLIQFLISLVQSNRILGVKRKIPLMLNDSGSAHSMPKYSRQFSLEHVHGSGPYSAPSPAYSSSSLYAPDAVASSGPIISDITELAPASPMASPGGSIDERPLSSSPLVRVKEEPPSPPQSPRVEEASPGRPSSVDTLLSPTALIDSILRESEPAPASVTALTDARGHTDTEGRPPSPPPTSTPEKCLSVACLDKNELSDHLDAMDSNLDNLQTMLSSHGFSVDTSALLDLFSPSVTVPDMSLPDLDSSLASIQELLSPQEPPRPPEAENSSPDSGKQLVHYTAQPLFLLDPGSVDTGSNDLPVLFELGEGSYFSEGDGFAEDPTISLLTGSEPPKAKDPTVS
Chain of ETV5 (P41161 whole entry): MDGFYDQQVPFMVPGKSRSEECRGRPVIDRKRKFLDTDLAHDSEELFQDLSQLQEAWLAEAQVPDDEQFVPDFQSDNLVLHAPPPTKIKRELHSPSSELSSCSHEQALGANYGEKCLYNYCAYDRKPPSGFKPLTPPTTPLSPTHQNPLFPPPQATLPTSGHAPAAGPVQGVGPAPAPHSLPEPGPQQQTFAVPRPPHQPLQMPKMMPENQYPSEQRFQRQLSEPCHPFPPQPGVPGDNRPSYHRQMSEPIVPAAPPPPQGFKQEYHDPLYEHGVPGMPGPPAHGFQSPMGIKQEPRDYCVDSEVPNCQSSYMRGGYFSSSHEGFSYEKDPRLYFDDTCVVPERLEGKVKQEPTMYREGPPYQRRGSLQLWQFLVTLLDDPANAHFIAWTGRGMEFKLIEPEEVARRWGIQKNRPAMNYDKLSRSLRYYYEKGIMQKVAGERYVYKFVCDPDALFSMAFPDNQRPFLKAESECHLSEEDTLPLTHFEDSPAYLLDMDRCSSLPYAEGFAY
Chain of CRX (O43186 whole entry): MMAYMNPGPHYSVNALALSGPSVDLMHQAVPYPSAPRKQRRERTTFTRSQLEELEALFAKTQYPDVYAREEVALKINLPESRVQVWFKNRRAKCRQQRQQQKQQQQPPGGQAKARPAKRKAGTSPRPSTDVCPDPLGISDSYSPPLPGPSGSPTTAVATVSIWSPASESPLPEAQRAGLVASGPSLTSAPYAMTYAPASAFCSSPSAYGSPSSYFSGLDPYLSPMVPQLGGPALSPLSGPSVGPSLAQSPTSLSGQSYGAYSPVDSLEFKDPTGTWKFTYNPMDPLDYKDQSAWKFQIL
Chain of ETV1 (P50549 whole entry): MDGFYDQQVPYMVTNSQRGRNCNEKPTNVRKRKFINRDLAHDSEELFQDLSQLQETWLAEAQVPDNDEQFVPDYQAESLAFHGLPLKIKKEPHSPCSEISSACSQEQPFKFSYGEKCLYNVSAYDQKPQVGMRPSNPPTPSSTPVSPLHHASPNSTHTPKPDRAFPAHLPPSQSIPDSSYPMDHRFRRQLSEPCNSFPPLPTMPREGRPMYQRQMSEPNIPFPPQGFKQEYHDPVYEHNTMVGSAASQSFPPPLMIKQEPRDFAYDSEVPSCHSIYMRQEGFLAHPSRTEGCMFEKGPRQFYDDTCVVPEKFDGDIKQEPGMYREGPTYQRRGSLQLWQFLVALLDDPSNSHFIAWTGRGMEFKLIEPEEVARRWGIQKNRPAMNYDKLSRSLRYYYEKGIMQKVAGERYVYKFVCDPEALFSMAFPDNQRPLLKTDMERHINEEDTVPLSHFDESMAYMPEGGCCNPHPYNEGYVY
Chain of ELF4 (Q99607 whole entry): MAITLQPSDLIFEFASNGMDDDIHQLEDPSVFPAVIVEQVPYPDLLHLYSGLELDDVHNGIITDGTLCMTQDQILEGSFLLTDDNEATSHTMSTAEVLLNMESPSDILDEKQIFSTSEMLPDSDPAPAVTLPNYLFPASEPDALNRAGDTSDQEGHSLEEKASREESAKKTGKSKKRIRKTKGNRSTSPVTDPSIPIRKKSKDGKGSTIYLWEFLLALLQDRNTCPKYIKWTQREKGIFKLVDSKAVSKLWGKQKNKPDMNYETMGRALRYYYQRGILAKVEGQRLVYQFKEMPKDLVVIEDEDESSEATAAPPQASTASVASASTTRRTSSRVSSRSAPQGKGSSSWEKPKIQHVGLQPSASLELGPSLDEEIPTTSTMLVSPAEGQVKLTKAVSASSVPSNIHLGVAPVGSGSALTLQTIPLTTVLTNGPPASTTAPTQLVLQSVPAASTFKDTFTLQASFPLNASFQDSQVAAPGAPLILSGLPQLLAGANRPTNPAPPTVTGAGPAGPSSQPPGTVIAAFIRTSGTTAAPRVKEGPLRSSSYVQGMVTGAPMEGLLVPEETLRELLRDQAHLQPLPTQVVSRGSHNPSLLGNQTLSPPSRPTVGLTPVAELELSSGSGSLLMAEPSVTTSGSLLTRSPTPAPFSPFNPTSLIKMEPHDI

Question: Which results are given for TTTCCC?
Answer: binding signal (FLI1): 1.65 fold enrichment (6-mer frequency, TF over GST control); binding signal (ELK1): 1.69 fold enrichment (6-mer frequency, TF over GST control); binding signal (GABPA): 1.76 fold enrichment (6-mer frequency, TF over GST control); binding signal (ERG): 1.88 fold enrichment (6-mer frequency, TF over GST control); binding signal (ELF1): 1.61 fold enrichment (6-mer frequency, TF over GST control); binding signal (EHF): 1.69 fold enrichment (6-mer frequency, TF over GST control); binding signal (SPI1): 1.69 fold enrichment (6-mer frequency, TF over GST control); binding signal (SPIB): 1.81 fold enrichment (6-mer frequency, TF over GST control); binding signal (ELK3): 1.75 fold enrichment (6-mer frequency, TF over GST control); binding signal (FEV): 1.61 fold enrichment (6-mer frequency, TF over GST control); binding signal (ETV5): 1.93 fold enrichment (6-mer frequency, TF over GST control); binding signal (HSF1): 1.57 fold enrichment (6-mer frequency, TF over GST control); binding signal (SPIC): 1.87 fold enrichment (6-mer frequency, TF over GST control); binding signal (ELF4): 1.77 fold enrichment (6-mer frequency, TF over GST control); binding signal (ELK4): 1.47 fold enrichment (6-mer frequency, TF over GST control); binding signal (ETV2): 1.58 fold enrichment (6-mer frequency, TF over GST control); binding signal (ELF3): 1.43 fold enrichment (6-mer frequency, TF over GST control); binding signal (CRX): 1.43 fold enrichment (6-mer frequency, TF over GST control); binding signal (ETV1): 1.6 fold enrichment (6-mer frequency, TF over GST control)
